# Sampled rows, rich in hits. Any-hit rate of the full collection: about 2.9%.
# GLP-1R agonist – activates the human GLP-1 receptor. P43220. HEK293 GLP-1R CRE-luciferase, luminescence, 4-6 h; cells express a hypersensitive GLP-1R form. Potency, µM (doses to about 45.6 µM), without a hit: at the highest dose activation, most hits filed as activators. 0.007% of 380,000 active. AID 624172; note: potency is the fitted concentration of half-maximal effect; % of control where 0% means no effect
# GLP-1R inv ag – GLP-1 receptor (human) inverse agonism; HEK293 GLP-1R CRE-luciferase, luminescence, 24 h; GLP-1R form is constitutively active; Potency, µM (series often up to 38.3 µM), for the others: top-dose activity change, negative = inhibition, usual class: inhibitors; 1.6% of 410,000 active; AID 624417; note: potency is the fitted concentration of half-maximal effect; % is set by controls: 0 for no effect and ±100 for the full control effect; nearly all actives have a fitted effect of over 55% in size
#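 Inverse agonists were sought by their lowering of basal cAMP reporter luciferase output in HEK293 cells stably carrying constitutively active human GLP-1R, after 24 h compound treatment.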
# HEK293 tox – cytotoxic in the GLP-1 receptor inverse agonist counter-screen | AID 624418 | Potency, µM (highest dose often 38.3 µM), without a hit: top-dose activity change, negative = inhibition, hits mostly inhibitors | 0.13% of 410,000 active | HEK293 cAMP-luciferase reporter cells, luminescence, 24 h;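 note: loss of luciferase light is scored as toxicity; potency is the fitted concentration of half-maximal effect; % is set by controls: 0 for no effect and ±100 for the full control effect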
#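 Luminescence readout: signal drop marks cytotoxicity. Plated cells grew 12 h at 37 °C, 5% CO2, received 23 nL compound for 24 h, then got luciferase reagent, read after 12 min at RT.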
# ClpP mod – qHTS Assay for Activators of ClpP. purified B. subtilis ClpP, FRET peptide cleavage, 20 min. Potency, µM (doses to about 57.5 µM), for inactives: top-dose activity change, negative = active. ATP-dependent Clp protease proteolytic subunit (Bacillus subtilis (strain 168)), P80244. 1.9% of 340,000 active. AID 651965, 2013; active = well fitted falling curve with a large enough effect; inconclusive = small, poorly fitted or top-dose-only effect; inactive = no such curve, though single readings can be large or run the other way; note: potency is the fitted concentration of half-maximal effect; the source files actives as falling curves though it sought activators and does not explain the sign; nearly all actives have a fitted effect of over 65% in size
# Target sequence (P80244 whole entry, looked up): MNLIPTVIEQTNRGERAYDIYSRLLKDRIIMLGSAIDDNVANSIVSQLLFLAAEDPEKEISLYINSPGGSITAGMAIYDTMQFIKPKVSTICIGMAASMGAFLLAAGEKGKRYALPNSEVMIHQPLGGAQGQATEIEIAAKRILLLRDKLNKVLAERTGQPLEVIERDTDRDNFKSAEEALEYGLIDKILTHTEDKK
#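 FRET quenching reversal measured ClpP activation: 10 microg/mL B. subtilis ClpP at pH 8 with the FRET-FV decapeptide, read at 430 nm after 320 nm excitation. The 20-min minus 0-min signal was scaled between DMSO/no-enzyme wells and ADEP (5.8 microM final).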
# LDHA block – LDHA (human) enzyme inhibition; 0.15% of 480,000 active; activity change, % (values are at about 110 or 230 µM); purified LDHA, NADH/diaphorase-resazurin fluorescence; stronger effect = lower value; P00338; in the data active = activity change below about -30%; inconclusive = mostly about -25% to -30%;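 note: plate controls were DMSO wells for no effect and wells without enzyme for full effect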
#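 Enzyme activity of human lactate dehydrogenase 5 (2 nM; 0.06 mM NADH, 0.2 mM pyruvate, 5 min, RT) is measured via a resazurin/diaphorase fluorescence readout of residual NADH.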
# p53 reactivator – restores transcriptional activity of mutant p53; Potency, µM (titrated, usually from 92.2 µM), for inactives: at the highest dose activity change, positive = activation, most hits filed as activators; 0.063% of 320,000 active; H1299 p53-A138V BP100-luciferase reporter, luminescence, 24 h; note: potency is the fitted concentration of half-maximal effect; % of control where 0% means no effect; nearly all actives have a fitted effect of over 45% in size
#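 p53-null H1299 cells stably carrying temperature-sensitive p53-A138V and a BP100-luciferase reporter were pinned with compounds (4-point, 1:5 series) and held 24 hrs at 37 deg C. Luminescence was read 10 min after detection reagent.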
# * = called active by the depositor; ? = inconclusive; · = no result given; ! = not confirmed by another sample; [ ] = dose if it differs, or a comment. Unless noted, calls come from the whole dose curve; as a rule, active = well fitted curve in the direction sought with a large enough effect; inconclusive = small, poorly fitted or top-dose-only effect, or another doubt; inactive = no such curve, though single readings can be large; an effect the other way counts as inactive or inconclusive.
SMILES,GLP-1R agonist,GLP-1R inv ag,HEK293 tox,ClpP mod,LDHA block,p53 reactivator
CC1CCc2c(nc3sc4c(c3c2N)CCCC4)C1 (centres undefined),22%,5.6µM*,?,·,-5,?
N#Cc1c(-c2ccc(Br)cc2)nc2n(c1=O)CCCS2,2%,0%,2%,-12%,-10,1%
Cc1ccc(S(=O)(=O)N(C)CCN(C)c2nc(-c3cccs3)nc3ccccc23)cc1,·,·,·,32µM*,-11,·
O=C(CCCC(=O)N(CC(=O)NC1CCCCC1)Cc1ccco1)Nc1ccccn1,-11%,8%,-5%,-11%,-3,-7%
O=C(CCS(=O)(=O)c1nc(-c2cccs2)cc(C(F)(F)F)n1)Nc1ccc(F)c(Cl)c1,·,?,-18%,22µM*,-6,·
COc1ccc(CNc2oc(-c3ccccc3)nc2C#N)cc1OC,·,·,·,·,7,·
CN(C)S(=O)(=O)c1cccc(NC(=S)NC2CCCCC2)c1,4%,11µM*,-6%,·,-2,-2%
CN(CC(=O)N1CCN(c2ccccn2)CC1)S(=O)(=O)c1ccccc1,-5%,12%,-8%,32µM*,-10,11%
CCC(=O)N(CCC(c1ccccc1)c1ccc2c(c1)OCO2)Cc1ccc(OC(C)C)cc1 (centres undefined),-4%,13µM*,-12%,-4%,5,·
COC(=O)CSc1nc(-c2cccs2)ccc1C#N,18%,64%,26%,6.3µM*,-13,?
CCCC(=O)c1c[nH]c(C(=O)NCCCN2CCOCC2)c1,0%,32%,71%,25µM*,1,-3%
O=C(CSc1nc(=O)n2cc(Cl)ccc2n1)NCCc1ccccc1,1%,3%,14%,-10%,-4,-4%
O=[N+]([O-])c1ccn(-c2nc(-c3cccs3)cc(C(F)(F)F)n2)n1,10%,26%,0%,-1%,-1,0%
Cc1nc(CCNC(=O)N2CCN(Cc3ccco3)CC2)cs1,·,·,·,·,-25,·
COc1ccc(C(=O)NCc2ccccn2)cc1,3%,10%,-14%,-2%,-1,9%
CN(C(=O)CSc1nc2ccc(NC(=O)COc3ccc(F)cc3)cc2s1)c1ccccc1,·,11µM*,?,-3%,3,·
CCN(CC)CCCN=Cc1c(O)n(Cc2ccccc2)c(=O)c2ccccc12,14%,13µM*,-10%,2%,5,-7%
COc1cc2c(c(O)c1OC)-c1c(cc(OC)c(OC)c1OC)C[C@@H](C)[C@@H](C)C2,12%,?,-22%,1%,-2,-1%
Cc1cc(C)cc(N(C)CC(=O)NC(N)=O)c1,·,·,·,·,-1,·
CCN(CC)CCOc1ccc2c(c1)C(=NO)c1cc(OCCN(CC)CC)ccc1-2,-3%,?,?,-1%,0,-11%
O=C1c2cccc3cccc(c23)C(=O)N1c1ccncc1,-8%,14%,-7%,10µM*,-8,-4%
CCCN(Cc1ccccc1)C(=S)Nc1ccc(OC(F)F)cc1,5%,?,0%,10µM*,0,-7%
CC1CC(=O)N(c2ccc(Br)cc2)C(=O)C1,-1%,17%,5%,1%,-2,3%
CCCS(=O)(=O)N1CCCC(C(=O)Oc2ccc(Cl)cc2)C1 (centres undefined),-6%,2%,21%,1%,-11,-1%

# From PubChem BioAssay
